C diff growth: C. difficile growth inhibitors, primary screen, HTS | Clostridium difficile clinical isolate growth, OD600, 24 h; stronger effect = lower value | growth activity, negative = inhibition, % at 16 µg/mL (by protocol) | 86,000 compounds, 0.25% hits | AID 1259249, 2017;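 active means mean growth activity at or below -80% and every replicate also at or below -80%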;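 further: 0% = DMSO wells and -100% = levofloxacin 16 µg/mL wells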
An asterisk follows results filed as active. This excerpt belongs to a sample that is enriched for hits.

SMILES	C diff growth
C[C@H](CO)N1C[C@H](C)[C@@H](CN(C)C(=O)Nc2ccccc2)Oc2ncc(C#CC3CCCC3)cc2C1=O	-10
COCC(=O)N(C)C[C@H]1Oc2cc(C#CCC3CCCC3)ccc2S(=O)(=O)N([C@@H](C)CO)C[C@@H]1C	1
CC(C)C[C@H]1COCn2nncc2CC[C@@H](Cc2ccccc2)C(=O)N1	-11
O=C(C[C@@H]1CC[C@@H]2[C@H](COC[C@@H](O)CN2C(=O)Nc2ccc(C(F)(F)F)cc2)O1)NCC1CCCCC1	58
C[C@H](CO)N1C[C@H](C)[C@@H](CN(C)Cc2ccccc2)Oc2c(NC(=O)Nc3ccc(C(F)(F)F)cc3)cccc2C1=O	13
CC(C)CC#Cc1ccc([C@H]2[C@H](CO)N3CCCCN(C(=O)Nc4ccccc4)C[C@@H]23)cc1	-98*
C/C=C/c1ccc(C2[C@@H]3CN(C(=O)Nc4ccc(C(F)(F)F)cc4)C[C@H]2N3)cc1 (stereo partly specified)	0
COCC(=O)N1CC2(C1)CN(Cc1cccc(OC)c1)[C@H](CO)c1[nH]c3cc(OC)ccc3c12	2
C[C@@H]1CN([C@@H](C)CO)C(=O)Cc2cc(NC(=O)Nc3ccc4c(c3)OCO4)ccc2O[C@H]1CN(C)S(C)(=O)=O	6
O=C(C[C@@H]1CC[C@H]2[C@@H](COC[C@H](O)CN2C(=O)Nc2ccc(C(F)(F)F)cc2)O1)NCC1CCCCC1	-5
C[C@@H]1CN([C@@H](C)CO)C(=O)c2cccc(NC(=O)Nc3ccc(C(F)(F)F)cc3)c2O[C@@H]1CN(C)Cc1ccc(C(F)(F)F)cc1	-103*
CCCN(C)C[C@@H]1OCCCC[C@@H](C)Oc2ccc(NC(=O)Nc3ccc(C(F)(F)F)cc3)cc2C(=O)N([C@H](C)CO)C[C@@H]1C	-19
COc1ccc(NC(=O)N2CCCCN3[C@H](CO)[C@H](c4ccc(C#CCC(C)C)cc4)[C@H]3C2)cc1	33
COc1cc(CN2C[C@@H]3N[C@H](C2)C3c2ccc(/C=C/c3ccccc3)cc2)cc(OC)c1 (stereo partly specified)	11

Bioassay records (PubChem BioAssay)
